We go through 2 compounds from ChEMBL document CHEMBL1961873, “Compounds: GSK PKIS; Assays: Nanosyn kinase panel” (2012).

The target in assay [1] is Protein kinase C gamma type (Homo sapiens) (UniProt P05129). As to conditions: at 1 µM.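 Also: each value is an averaged percent inhibition of the enzyme.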
The target in assay [2] is T1, Protein kinase C iota type (Homo sapiens) (UniProt P41743).
T1 sequence (whole entry): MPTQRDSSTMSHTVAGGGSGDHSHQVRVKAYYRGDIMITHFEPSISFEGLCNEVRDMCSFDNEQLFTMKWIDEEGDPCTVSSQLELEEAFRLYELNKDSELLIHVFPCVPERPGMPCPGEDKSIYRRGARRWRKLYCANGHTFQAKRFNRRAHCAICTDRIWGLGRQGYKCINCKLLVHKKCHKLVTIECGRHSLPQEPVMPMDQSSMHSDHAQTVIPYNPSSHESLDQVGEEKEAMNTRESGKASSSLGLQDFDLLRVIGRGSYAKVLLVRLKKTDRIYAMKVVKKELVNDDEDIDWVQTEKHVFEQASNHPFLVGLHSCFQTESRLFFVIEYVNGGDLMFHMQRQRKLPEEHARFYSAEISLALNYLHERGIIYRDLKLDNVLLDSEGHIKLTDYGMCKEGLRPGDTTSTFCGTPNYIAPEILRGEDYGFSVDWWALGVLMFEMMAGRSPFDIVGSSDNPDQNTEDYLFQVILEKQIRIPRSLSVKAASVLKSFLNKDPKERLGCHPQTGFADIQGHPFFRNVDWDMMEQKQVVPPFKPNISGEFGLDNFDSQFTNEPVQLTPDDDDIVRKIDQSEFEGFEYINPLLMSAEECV
As to conditions: at 0.1 µM.

For assay [3], the target named is T1, Protein kinase C iota type (Homo sapiens). The settings on record: at 1 µM.
In assay [4] the target is Protein kinase C theta type (Homo sapiens) (UniProt Q04759). As to conditions: at 0.1 µM.
Sequence of Protein kinase C theta type (Homo sapiens) (Q04759 whole entry, looked up): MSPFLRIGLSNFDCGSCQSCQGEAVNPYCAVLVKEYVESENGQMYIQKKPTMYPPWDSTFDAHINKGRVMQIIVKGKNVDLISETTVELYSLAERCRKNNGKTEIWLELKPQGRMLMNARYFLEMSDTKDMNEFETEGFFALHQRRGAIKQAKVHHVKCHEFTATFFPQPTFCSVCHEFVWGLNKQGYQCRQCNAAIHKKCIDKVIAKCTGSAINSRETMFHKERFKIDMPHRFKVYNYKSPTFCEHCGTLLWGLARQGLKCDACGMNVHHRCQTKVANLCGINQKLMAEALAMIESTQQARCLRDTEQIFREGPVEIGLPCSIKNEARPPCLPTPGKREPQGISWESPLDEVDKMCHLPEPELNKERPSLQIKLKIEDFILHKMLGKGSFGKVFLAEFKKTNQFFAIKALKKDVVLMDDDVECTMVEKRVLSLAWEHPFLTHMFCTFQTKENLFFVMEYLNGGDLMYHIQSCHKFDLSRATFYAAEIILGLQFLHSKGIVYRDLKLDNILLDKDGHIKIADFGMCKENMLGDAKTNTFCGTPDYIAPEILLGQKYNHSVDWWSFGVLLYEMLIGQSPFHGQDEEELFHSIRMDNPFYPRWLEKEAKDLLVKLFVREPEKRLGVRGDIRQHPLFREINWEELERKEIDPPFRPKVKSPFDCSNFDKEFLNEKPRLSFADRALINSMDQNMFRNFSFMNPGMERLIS
Assay [5] has the same target. As to conditions: at 1 µM.
In assay [6] the target is Protein kinase C beta type (Homo sapiens) (UniProt P05771). The settings on record: at 0.1 µM.
Sequence of Protein kinase C beta type (Homo sapiens) (P05771 2-671 limits assumed): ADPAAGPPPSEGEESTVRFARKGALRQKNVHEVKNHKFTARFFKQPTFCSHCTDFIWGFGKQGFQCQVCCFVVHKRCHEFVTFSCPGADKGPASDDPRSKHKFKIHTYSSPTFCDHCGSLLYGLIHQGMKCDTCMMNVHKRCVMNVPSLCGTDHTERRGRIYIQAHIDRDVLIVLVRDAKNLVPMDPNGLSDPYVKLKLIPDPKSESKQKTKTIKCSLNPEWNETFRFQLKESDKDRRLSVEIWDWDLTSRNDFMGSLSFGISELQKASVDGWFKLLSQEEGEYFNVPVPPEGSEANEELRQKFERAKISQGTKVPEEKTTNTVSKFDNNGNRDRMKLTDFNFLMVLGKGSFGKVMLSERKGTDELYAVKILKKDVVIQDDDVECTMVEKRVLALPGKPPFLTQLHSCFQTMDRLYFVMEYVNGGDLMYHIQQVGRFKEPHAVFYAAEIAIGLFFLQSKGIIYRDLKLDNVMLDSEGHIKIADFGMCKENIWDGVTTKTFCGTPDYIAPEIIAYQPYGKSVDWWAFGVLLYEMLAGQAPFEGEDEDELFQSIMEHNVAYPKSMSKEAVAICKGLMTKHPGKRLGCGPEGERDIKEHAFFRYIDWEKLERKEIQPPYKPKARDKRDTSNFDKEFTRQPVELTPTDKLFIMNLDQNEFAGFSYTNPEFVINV
The target is the same in assay [7]. The settings on record: at 1 µM.
Assay [8] addresses T2, Serine/threonine-protein kinase D1 (Homo sapiens) (UniProt Q15139).
T2 sequence (whole entry): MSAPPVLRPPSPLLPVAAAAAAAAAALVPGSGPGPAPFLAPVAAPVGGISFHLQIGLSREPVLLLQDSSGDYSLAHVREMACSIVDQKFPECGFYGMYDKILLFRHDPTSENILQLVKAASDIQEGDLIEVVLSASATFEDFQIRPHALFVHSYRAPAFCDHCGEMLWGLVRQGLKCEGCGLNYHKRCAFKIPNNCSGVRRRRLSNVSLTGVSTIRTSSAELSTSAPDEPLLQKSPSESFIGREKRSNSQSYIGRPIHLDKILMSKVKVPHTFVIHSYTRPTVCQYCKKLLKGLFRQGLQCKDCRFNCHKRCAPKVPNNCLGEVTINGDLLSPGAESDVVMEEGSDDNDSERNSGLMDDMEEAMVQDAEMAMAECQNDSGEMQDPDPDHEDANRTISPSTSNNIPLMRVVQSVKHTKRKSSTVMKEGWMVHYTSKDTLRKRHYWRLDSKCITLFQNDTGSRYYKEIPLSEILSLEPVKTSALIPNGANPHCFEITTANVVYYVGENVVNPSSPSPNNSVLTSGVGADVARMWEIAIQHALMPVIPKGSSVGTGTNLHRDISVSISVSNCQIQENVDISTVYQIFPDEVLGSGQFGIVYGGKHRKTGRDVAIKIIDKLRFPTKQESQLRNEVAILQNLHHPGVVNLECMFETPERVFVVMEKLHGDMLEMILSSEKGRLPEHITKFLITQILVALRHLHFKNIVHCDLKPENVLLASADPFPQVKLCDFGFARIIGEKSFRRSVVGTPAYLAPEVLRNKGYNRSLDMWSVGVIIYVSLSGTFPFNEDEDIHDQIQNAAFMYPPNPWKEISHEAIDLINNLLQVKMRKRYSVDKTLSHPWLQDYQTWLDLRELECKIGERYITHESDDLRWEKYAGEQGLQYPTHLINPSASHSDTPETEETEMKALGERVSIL
As to conditions: at 0.1 µM.

Assay [9] deals with T2, Serine/threonine-protein kinase D1 (Homo sapiens). The settings on record: at 1 µM.
Assay [10] deals with T3, Serine/threonine-protein kinase D2 (Homo sapiens) (UniProt Q9BZL6).
T3 sequence (whole entry): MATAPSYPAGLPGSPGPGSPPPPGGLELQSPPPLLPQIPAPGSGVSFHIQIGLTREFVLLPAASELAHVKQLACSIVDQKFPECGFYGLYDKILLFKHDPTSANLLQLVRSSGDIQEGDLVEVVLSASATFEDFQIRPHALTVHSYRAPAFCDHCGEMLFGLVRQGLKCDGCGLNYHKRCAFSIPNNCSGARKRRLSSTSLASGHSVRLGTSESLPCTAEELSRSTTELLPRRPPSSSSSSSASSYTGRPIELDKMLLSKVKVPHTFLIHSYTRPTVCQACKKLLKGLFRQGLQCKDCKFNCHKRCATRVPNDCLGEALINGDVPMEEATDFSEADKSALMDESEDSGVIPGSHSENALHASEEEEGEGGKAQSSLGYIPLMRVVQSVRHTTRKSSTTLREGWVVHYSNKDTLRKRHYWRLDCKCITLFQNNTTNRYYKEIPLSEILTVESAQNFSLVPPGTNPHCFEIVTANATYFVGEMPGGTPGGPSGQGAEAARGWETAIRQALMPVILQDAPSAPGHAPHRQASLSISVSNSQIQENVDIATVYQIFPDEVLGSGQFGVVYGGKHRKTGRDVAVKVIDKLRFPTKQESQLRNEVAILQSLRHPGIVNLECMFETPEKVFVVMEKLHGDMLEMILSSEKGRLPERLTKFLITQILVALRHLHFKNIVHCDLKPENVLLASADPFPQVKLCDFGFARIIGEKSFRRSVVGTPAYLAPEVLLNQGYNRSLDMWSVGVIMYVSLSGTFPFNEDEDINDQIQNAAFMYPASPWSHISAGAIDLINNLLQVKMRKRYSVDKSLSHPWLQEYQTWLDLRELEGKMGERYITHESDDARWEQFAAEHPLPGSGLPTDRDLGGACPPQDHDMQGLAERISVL
As to conditions: at 0.1 µM.

Assay [11] has as its target T3, Serine/threonine-protein kinase D2 (Homo sapiens). The settings on record: at 1 µM.
Assay [12] concerns the target T4, Serine/threonine-protein kinase D3 (Homo sapiens) (UniProt O94806).
T4 sequence (whole entry): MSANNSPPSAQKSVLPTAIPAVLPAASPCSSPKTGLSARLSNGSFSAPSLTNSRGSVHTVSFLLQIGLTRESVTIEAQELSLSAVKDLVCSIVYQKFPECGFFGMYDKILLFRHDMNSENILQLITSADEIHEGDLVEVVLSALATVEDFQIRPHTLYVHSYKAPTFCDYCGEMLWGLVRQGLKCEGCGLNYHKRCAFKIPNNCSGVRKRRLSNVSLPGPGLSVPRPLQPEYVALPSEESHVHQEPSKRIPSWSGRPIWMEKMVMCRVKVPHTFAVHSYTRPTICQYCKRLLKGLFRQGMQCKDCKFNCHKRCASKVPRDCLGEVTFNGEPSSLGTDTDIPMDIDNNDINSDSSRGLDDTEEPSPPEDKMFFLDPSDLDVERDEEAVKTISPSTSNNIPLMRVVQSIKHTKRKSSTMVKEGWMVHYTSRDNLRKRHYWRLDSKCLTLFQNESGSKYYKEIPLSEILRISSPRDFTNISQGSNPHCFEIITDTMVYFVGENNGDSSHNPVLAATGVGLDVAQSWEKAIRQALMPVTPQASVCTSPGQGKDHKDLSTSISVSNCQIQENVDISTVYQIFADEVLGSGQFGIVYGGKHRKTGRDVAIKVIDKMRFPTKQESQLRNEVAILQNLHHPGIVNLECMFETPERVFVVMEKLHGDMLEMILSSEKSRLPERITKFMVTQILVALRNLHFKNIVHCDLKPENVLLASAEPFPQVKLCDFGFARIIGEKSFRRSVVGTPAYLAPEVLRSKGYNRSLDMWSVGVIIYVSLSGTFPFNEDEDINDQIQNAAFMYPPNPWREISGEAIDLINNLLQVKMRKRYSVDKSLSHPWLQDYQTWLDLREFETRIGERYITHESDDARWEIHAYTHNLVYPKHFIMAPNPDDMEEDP
The settings on record: at 0.1 µM.

Assay [13] deals with T4, Serine/threonine-protein kinase D3 (Homo sapiens). The settings on record: at 1 µM.
The target of assay [14] is T5, cGMP-dependent protein kinase 1 (Homo sapiens) (UniProt Q13976).
T5 sequence (whole entry): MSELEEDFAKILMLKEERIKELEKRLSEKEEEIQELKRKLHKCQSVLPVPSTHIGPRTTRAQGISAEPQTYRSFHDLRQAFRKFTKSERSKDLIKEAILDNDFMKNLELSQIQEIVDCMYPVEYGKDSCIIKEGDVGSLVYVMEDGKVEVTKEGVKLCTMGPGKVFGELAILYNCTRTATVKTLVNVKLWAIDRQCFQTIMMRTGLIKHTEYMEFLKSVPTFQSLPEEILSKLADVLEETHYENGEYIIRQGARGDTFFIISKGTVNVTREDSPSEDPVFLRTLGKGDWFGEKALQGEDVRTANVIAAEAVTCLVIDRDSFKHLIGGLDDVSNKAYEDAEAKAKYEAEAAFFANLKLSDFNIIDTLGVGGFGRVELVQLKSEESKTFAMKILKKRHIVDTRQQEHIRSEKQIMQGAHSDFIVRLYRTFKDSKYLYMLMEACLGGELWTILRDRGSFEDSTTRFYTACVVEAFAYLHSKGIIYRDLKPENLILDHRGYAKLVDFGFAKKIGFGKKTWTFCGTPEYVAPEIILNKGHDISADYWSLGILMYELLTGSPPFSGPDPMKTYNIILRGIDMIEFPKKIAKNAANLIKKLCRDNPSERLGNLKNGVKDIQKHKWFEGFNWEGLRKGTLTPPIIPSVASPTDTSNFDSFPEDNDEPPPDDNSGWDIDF
The settings on record: at 0.1 µM.

The target in assay [15] is T5, cGMP-dependent protein kinase 1 (Homo sapiens). The settings on record: at 1 µM.
Assay [16] concerns the target T6, cGMP-dependent protein kinase 2 (Homo sapiens) (UniProt Q13237).
T6 sequence (whole entry): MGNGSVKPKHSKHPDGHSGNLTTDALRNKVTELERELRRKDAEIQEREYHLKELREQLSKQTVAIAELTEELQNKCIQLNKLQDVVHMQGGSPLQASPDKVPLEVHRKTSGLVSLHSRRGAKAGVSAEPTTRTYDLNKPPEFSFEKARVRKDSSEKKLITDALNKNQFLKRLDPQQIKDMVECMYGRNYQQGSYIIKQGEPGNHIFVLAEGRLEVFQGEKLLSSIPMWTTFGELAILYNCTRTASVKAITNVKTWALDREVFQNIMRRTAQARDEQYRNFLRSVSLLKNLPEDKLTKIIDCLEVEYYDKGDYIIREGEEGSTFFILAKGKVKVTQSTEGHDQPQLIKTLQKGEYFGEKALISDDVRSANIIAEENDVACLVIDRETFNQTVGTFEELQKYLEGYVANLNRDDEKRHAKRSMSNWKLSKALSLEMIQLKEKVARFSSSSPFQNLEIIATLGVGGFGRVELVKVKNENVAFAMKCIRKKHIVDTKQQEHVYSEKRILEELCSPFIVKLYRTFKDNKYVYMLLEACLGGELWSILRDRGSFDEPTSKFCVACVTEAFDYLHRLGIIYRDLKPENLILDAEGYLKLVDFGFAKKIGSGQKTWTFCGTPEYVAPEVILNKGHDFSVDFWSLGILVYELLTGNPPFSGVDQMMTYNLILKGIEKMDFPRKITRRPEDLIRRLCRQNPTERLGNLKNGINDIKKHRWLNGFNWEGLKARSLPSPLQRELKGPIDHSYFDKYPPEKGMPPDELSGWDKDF
As to conditions: at 0.1 µM.

Assay [17] deals with T6, cGMP-dependent protein kinase 2 (Homo sapiens). The settings on record: at 1 µM.
For assay [18], the target named is T7, cAMP-dependent protein kinase catalytic subunit PRKX (Homo sapiens) (UniProt P51817).
T7 sequence (whole entry): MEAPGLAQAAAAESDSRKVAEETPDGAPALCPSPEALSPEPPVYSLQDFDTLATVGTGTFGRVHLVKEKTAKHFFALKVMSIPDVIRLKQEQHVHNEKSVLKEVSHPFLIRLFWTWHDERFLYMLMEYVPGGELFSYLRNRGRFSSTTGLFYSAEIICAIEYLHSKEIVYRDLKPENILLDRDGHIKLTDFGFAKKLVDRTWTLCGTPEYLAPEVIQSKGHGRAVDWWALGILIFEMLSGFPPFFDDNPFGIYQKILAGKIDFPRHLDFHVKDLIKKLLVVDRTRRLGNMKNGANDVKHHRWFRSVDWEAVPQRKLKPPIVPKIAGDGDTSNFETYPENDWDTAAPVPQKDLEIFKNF
The settings on record: at 0.1 µM.

The target of assay [19] is T7, cAMP-dependent protein kinase catalytic subunit PRKX (Homo sapiens). The settings on record: at 1 µM.
In assay [20] the target is Rho-associated protein kinase 1 (Homo sapiens) (UniProt Q13464). As to conditions: at 0.1 µM.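 Also: values are mean percent inhibition of ROCK1.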
Sequence of Rho-associated protein kinase 1 (Homo sapiens) (Q13464 2-1354 limits assumed): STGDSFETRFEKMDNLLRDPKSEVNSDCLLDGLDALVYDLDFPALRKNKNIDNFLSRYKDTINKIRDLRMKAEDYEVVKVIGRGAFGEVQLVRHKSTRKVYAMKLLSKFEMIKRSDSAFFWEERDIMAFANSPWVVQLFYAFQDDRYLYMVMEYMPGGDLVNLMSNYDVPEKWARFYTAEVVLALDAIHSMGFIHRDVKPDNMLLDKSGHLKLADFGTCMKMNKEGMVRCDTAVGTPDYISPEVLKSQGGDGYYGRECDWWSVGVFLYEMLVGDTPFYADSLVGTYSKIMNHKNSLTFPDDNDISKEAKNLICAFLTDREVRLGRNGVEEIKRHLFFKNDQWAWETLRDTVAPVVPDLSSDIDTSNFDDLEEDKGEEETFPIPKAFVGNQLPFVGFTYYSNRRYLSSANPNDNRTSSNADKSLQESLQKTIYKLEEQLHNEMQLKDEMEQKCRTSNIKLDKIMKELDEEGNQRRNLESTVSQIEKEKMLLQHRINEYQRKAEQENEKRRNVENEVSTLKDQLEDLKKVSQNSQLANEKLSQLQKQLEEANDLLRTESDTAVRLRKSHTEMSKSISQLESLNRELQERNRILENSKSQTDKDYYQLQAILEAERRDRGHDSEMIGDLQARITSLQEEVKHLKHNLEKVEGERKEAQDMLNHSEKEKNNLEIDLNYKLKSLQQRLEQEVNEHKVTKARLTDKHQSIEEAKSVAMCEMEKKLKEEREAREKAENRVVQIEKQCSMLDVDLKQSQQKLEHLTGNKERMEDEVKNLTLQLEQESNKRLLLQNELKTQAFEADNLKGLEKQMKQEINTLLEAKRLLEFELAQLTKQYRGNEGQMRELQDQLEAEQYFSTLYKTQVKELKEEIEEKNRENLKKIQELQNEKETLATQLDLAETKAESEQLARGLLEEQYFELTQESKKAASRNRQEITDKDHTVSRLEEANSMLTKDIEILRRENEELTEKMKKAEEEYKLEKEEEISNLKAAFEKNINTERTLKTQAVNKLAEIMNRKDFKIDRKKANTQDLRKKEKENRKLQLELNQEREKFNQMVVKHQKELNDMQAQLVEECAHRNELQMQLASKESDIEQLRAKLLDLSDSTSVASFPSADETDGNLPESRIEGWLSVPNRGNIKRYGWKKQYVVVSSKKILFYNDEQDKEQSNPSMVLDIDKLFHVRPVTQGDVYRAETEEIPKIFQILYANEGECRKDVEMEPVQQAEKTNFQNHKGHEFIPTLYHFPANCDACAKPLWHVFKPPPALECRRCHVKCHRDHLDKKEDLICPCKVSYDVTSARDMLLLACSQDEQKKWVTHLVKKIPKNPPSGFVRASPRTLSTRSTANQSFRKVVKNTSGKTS

For `CCN(CC)Cc1ccc(Nc2nccc(-c3cnn4ncccc34)n2)cc1`, the inhibition – broadly, the change of the read-out against control, counted positive when it falls – in assay [1] is 7.9%; in assay [2], 1.27%; in assay [3], 2.03%; in assay [4], 2.37%; in [5], 4.84%; in assay [6], 1%. For the same compound, the inhibition came out at 6.38% in [7]; 36.3% in [8]; 65.6% in [9]; 28.1% in [10]; 64.4% in [11]; 30.2% in assay [12]. For the same compound, the inhibition was 62.6% in [13]; 3.48% in assay [14]; 14.9% in [15]; 3.29% in assay [16]; 13.7% in [17]; 2.55% in assay [18]. Further, the values for the inhibition in assay [19] and in assay [20] were 4.27% and 2.36%, respectively.
Take `CN1CCN(CCCNc2nc3ccc(Oc4ccc(NC(=O)Nc5cc(C(F)(F)F)ccc5F)cc4)cc3[nH]2)CC1`: the inhibition in assay [1] was 2.83%; in assay [2], 1.14%; in [3], 1.05%; in [4], -0.2%; in [5], -0.32%; in [6] it was 2.09%. Besides, the inhibition in assay [7] is 2.68%; in assay [8], -0.88%; in [9] it was -1.77%; in assay [10], -2.52%; in [11], -0.73%; in assay [12], -2.59%. Also, the inhibition is -1.97% in [13]; 3.15% in assay [14]; 3.23% in [15]; 3.62% in assay [16]; 2.7% in [17]; 2.54% in assay [18]. Also, the inhibition in assay [19] is 1.08%; in [20] it was 1.94%.
